Data reported in PubChem BioAssay AID602332 (National Center for Advancing Translational Sciences (NCATS), 2012).
Several values for one entry are separate records, joined by “and”; a condition that tells them apart may be missing. Equal values may be shown once. The campaign covered roughly 420,000 compounds. About 75 (0.02%) were called active. Calls follow the shape of the dose curve; as a rule, active = well fitted activation curve with a large enough effect; inconclusive = small, poorly fitted or top-dose-only effect; inactive = no such curve, though single readings can be large or run the other way. The full list was thinned out, with actives kept by preference. Where a structure was tested more than once in an assay, its records may differ in their call.

Experiment: qHTS for Inducers of the Endoplasmic Reticulum Stress Response (ERSR) in Human Glioma: qHTS; also: nearly all actives have a fitted effect of over 35% in size; as to activation: % of control where 0% means no effect
Details: U87-MG GRP78 promoter luciferase reporter, 16 h; activation: hits give high values
From the text: Primary protein unfolding takes place for many diseases, including diabetes and hypoxia, , and triggers a reaction in the cells called ER stress response (ERSR). ). ERSR is designed as a repair mechanism, but ultimately leads to cell death via apoptosis if conditions triggering protein unfolding persist (1). The molecular clue to ERSR activation is the enhancement of the expression of key molecular chaperones, including the glucose regulated protein (GRP) 78. GRP78 is the main sensor for protein folding and the main actuator of the ERSR.
In a collaboration between the Southern Research Institute and the NIH Chemical Genomics Center, a cell based screen was developed that reliably uses GRP78 as a sensor to identify small molecules as inducers of ERSR. In resting conditions, GRP78 binds proteins and acts as a natural repressor. Once unfolded proteins are present in the ER, GRP78 releases some of the repressors and binds to the unfolded proteins. The release of the repressors executes the ERSR program. Using a human glioma cell line in a miniaturized, luminescent format, a high-throughput screen was developed to identify actuators of the ERSR.
(1) Soboloff, J. and S. A. Berger (2002). "Sustained ER Ca2+ depletion suppresses protein synthesis and induces activation-enhanced cell death in mast cells." J Biol Chem 277(16): 13812-20.
NIH Chemical Genomics Center [NCGC]
NIH Molecular Libraries Probe Centers Network [MLPCN]
Assay Submitter (PI): Maurizio Grimaldi, Southern Research Institute
Stable transfected human glioma cell line, U87-MG, are dispensed at density 1000 cells/well into Greiner white solid bottom 1536-well assay plates. Compounds are transferred via Kalypsys pin tool equipped with 1536-pin array (10nl slotted pins, V&P Scientific, San Diego, CA). The assay plates will be incubated for 16 hours and developed by adding appropriate quantities of the Promega Bright Glo reagent. The plates will be incubated at room temperature for 10 minutes prior to being transferred into a ViewLux high-throughput CCD imager (PerkinElmer), wherein end-point measurements of luminescence are acquired.
Potency is read from the fitted curve at half-maximal effect.

Compound | activation | Potency
C#C[C@]1(O)CC[C@H]2[C@@H]3CCC4=CC(=O)CC[C@@H]4[C@H]3CC[C@@]21CC | 3.01% (inactive) and -1.02% (inactive) | 20 µM (active)
COc1ccc(F)c(CN2CCC3(CCC(CNC(=O)c4ccn(C)n4)O3)CC2)c1 (stereo not given) | -4.54% (inactive) | –
O=C(O)c1ccc(/C=C2/SC(=S)N(c3cccc(C(F)(F)F)c3)C2=O)cc1 | 2.71% (inactive) | –
COc1ccc(C)cc1N1C(=O)[C@@H]2C[C@H]1CN2Cc1cccc(OC)c1O | -3.49% (inactive) | –
FC(F)(F)c1cccc(-c2cn[nH]c2C2CCCN(Cc3cccn3-c3ccccn3)C2)c1 (stereo not given) | -5.05% (inactive) | –
COc1ccc(CN(C)CCn2cc(C(=O)N3CCSCC3)nn2)cc1C | -2.77% (inactive) | –
CCOC(OCC)OCC | 3.31% (inactive) | –
COC(=O)NC(c1ccccc1)[C@]1(C(C)=O)CCCC1=O (stereo not given in full) | -3.63% (inactive) | –
Cc1[nH]c2c(C(=O)NCC3Cc4cccc(-c5cccnc5)c4O3)cccc2c1C (stereo not given) | -3.83% (inactive) | –
CO[C@H]1[C@H](NC(=O)C(C)C)c2ccccc2C12CCN(Cc1cnc(N(C)C)s1)CC2 | -3.14% (inactive) | –
Cc1cc(C)cc(C#CC2C=CC(Oc3ccc(C4CCCC4)cc3)C(CO)O2)c1 (stereo not given) | -1.34% (inactive) | –
CN(C)c1ccc(CN2CCOc3ccc(CN4CCC(O)(c5cccnc5)CC4)cc3C2)cc1 | -1.82% (inactive) | –
N[C@@H](C(=O)O)c1ccc(P(=O)(O)O)cc1 | -4.34% (inactive) | –
COc1ccccc1C(=O)N[C@@H]1c2ccccc2C2(CCN(C(=O)c3csnn3)CC2)[C@H]1OC | 0.874% (inactive) | –
O=C1[C@H]2[C@H]3[C@H](O)[C@H](O)C/C(=N/OCc4ccccc4)[C@H]3CC[C@@H]2C(=O)N1Cc1ccccc1 | -3.44% (inactive) | –
C=COC(=O)N1CCN(/[N+]([O-])=N/Oc2ccc([N+](=O)[O-])cc2[N+](=O)[O-])CC1 | -11% (inactive) | –
COc1ccc(C2CC(=O)c3c(O)cc(OC4OC(COC5OC(C)C(O)C(O)C5O)C(O)C(O)C4O)cc3O2)cc1O (stereo not given) | -4.13% (inactive) | –
COc1ccc(CCNc2ncnc3sc(C(=O)N4CCCC4)c(C)c23)cc1OC | -0.648% (inactive) | –
COc1c(O)c2c(=O)cc(OC)c3c4c(OC)cc(=O)c5c(O)c(OC)c6c(c(c1C[C@@](C)(O)[C@H]6C(C)=O)c23)c54 | -6.89% (inactive) | –
C[C@@H]1CN(Cc2ccc3c(c2)CN(Cc2ccc(Oc4ncccn4)cc2)CCO3)C[C@H](C)O1 | -2.33% (inactive) | –
Cc1c(C(=O)NCC2CCCN(C)C2)cnn1-c1nccc(-c2ccco2)n1 (stereo not given) | -1.59% (inactive) | –
Cn1nccc1C(=O)NCC1CCC2(CCN(Cc3c(O)ccc4ccccc34)CC2)O1 (stereo not given) | -1.48% (inactive) | –
CC(C)c1cc(C(=O)N2CCOc3ccc(CN4CCC(Oc5cccnc5)CC4)cc3C2)n[nH]1 | -4.01% (inactive) | –

Compound | activation | Potency
CCC(C)C1OC2(C=CC1C)CC1CC(C/C=C(/C)C(OC3CC(OC)C(OC4CC(OC)C(NC(C)=O)C(C)O4)C(C)O3)C(C)/C=C\C=C3\COC4C(O)C(C)=CC(C(=O)O1)C34O)O2 (stereo not given) | -10.3% (inactive) | –
CCCS(=O)(=O)NCc1c(C)ncc2c1CCN(C(=O)c1ccc(F)c(F)c1)C2 | -4.76% (inactive) | –
O=c1c(O)c(-c2ccc(O)cc2)oc2ccccc12 | -1.19% (inactive) | –
COC(=O)C(C(=O)OC)[C@@H]1CCCC(=O)C1 | -5.46% (inactive) | –
CN1CCN(/[N+]([O-])=N/Oc2ccc([N+](=O)[O-])cc2[N+](=O)[O-])CC1 | 20.9% (inactive) | –
COc1ccc(CN2CCOc3c(cc(-c4ncc(C(F)(F)F)cc4Cl)cc3OCC3CCCO3)C2)c(O)c1 (stereo not given) | -0.626% (inactive) | –
CC(=O)Nc1ccccc1-c1nc(CNC(=O)c2ccc(Cl)cc2)c(C)o1 | -2.78% (inactive) | –
CC[C@H](C)[C@H](NC(=O)[C@H](Cc1cnc[nH]1)NC(=O)[C@@H](N)CCC(=O)O)C(=O)N1CCC[C@H]1C(=O)N[C@@H](C)C(=O)O | -2.54% (inactive) | –
CC1(C)[C@H](O[C@H]2O[C@H](C(=O)O)[C@@H](O)[C@H](O)[C@H]2O[C@@H]2O[C@H](C(=O)O)[C@@H](O)[C@H](O)[C@H]2O)CC[C@@]2(C)[C@H]1CC[C@]1(C)[C@H]2C(=O)C=C2[C@H]3C[C@@](C)(C(=O)O)CC[C@]3(C)CC[C@]21C | -2.51% (inactive) | –
COc1cc([C@@H]2c3cc4c(cc3[C@@H](O[C@@H]3O[C@@H]5CO[C@@H](C)O[C@H]5[C@H](O)[C@H]3O)[C@H]3COC(=O)[C@H]23)OCO4)cc(OC)c1OP(=O)(O)O | -3.95% (inactive) | –
CCc1nc2cc(C(=O)NCC3CCS(=O)(=O)C3)cc(NC(=O)c3ccccc3OC)c2n1C (stereo not given) | -5.29% (inactive) | –
CC(C)CN1CCc2nc(-c3ccccc3)c3c(c2C1)COC(C)C3 (stereo not given) | -2.93% (inactive) | –
C[C@@H]1O[C@@H](OC[C@H]2O[C@@H](Oc3c(-c4cccc(O)c4O)oc4cc(O)cc(O)c4c3=O)[C@H](O)[C@@H](O)[C@@H]2O)[C@H](O)[C@H](O)[C@H]1O | -4.32% (inactive) | –
c1ccc2c(Nc3ccncc3)nc(-c3ccc4c(c3)OCO4)nc2c1 | -6.62% (inactive) | –
O=C1NC(CC(=O)N2CCC(n3c(C4CCC4)nc4cccnc43)CC2)c2ccccc21 (stereo not given) | -7.83% (inactive) | –
CC(O)(COc1ccccc1)c1ccc2c(c1)CN(Cc1cn[nH]c1-c1ccc(F)cc1)CCO2 (stereo not given) | -3.22% (inactive) | –
C[C@H]1CC[C@H](C(=O)O)N[C@@H]1c1ccc(C#Cc2ccccc2)cc1 | -4.8% (inactive) | –
C/C(CCN1CCCCc2nc(C)c(C)cc21)=N\O[C@@H](C)c1cn([C@@H]2COC[C@@H]2O)nn1 | -4.19% (inactive) | –
CN1CCCCCC1C(=O)NCCN1Cc2ccccc2OC(c2ccsc2)C1 (stereo not given) | -4.87% (inactive) | –
CN(C)C(=O)[C@@H]1C[C@@H](Sc2nc3ccccc3[nH]2)CN1Cc1ccc(Cl)cc1 | -3.23% (inactive) | –
CCOC(=O)N1CCN(Cc2ccc3c(c2)CN(C(=O)c2cccc(-n4cccn4)c2)CCO3)CC1 | -2.17% (inactive) | –
Fc1ccc(Cl)cc1-c1nc(Nc2ccncc2)c2nccnc2n1 | -1.14% (inactive) | –
CC(=O)OCC1OC(C#Cc2ccccc2Cl)C=CC1OC(C)=O (stereo not given) | -1.79% (inactive) | –

Compound | activation | Potency
CO[C@H]1C[C@@H](O[C@@H]2[C@@H](C)O[C@@H](O[C@@H]3/C(C)=C/CC4C[C@@H](C[C@]5(C=C[C@@H](C)[C@H](C6CCCCC6)O5)O4)OC(=O)[C@@H]4C=C(C)[C@@H](O)[C@H]5OC/C(=C\C=C\[C@@H]3C)[C@]54O)C[C@H]2OC)O[C@@H](C)[C@@H]1O | -9.58% (inactive) | –
Cc1cc2oc(=O)cc(-c3ccccc3)c2c(C)c1/C=C/c1ccc(F)cc1 | -1.4% (inactive) | –
Cc1cc(-c2ccnc(-n3ncc(C(=O)NC(C)(C)CO)c3C3CC3)n2)c(C)s1 | -3.21% (inactive) | –
COc1cccc([C@H]2Oc3ccc(OC)cc3/C(=N\OCC[C@@H]3C=C[C@H](OC(C)=O)[C@H](COC(C)=O)O3)[C@@H]2O)c1 | -2.8% (inactive) | –
CC[C@H](C)[C@H](NC(=O)[C@H](Cc1ccc(O)cc1)NC(=O)[C@@H](NC(=O)[C@H](CCCN=C(N)N)NC(=O)[C@@H](N)CC(=O)O)C(C)C)C(=O)N[C@@H](Cc1cnc[nH]1)C(=O)N1CCC[C@H]1C(=O)N[C@@H](Cc1ccccc1)C(=O)O | -0.592% (inactive) | –
COc1c(O)cc2oc(-c3ccc(O)c(O)c3)cc(=O)c2c1O | – | 20 µM (active)
C=C1/C(=C\C=C2\CCCC3(C)C2CCC3C(C)/C=C/C(O)C2CC2)CC(O)CC1O (stereo not given) | -9.49% (inactive) | –
COc1cc(=O)n2c(c1C(=O)N(C)Cc1nonc1C)CCN(C(=O)c1ccc(C)cc1C)CC2 | -4.93% (inactive) | –
COc1cc(=O)n2c(c1C(=O)NC(C)c1ccco1)CCN(C(=O)c1cn3ccc(C)cc3n1)CC2 (stereo not given) | -2.08% (inactive) | –
CO[C@H]1COC(=O)[C@@H](C)NC(=O)C/C=C\[C@@H](C)[C@H](OC)COC(=O)C/C=C\[C@@H]1C | -4.07% (inactive) | –
Cc1c(O)cc2c(c1C)O[C@](C)(CCC[C@H](C)CCC[C@H](C)CCCC(C)C)CC2 | -2.5% (inactive) | –
CO[C@H]1COC(=O)[C@H](Cc2ccccc2)NC(=O)C/C=C\[C@@H](C)[C@H](OC)COC(=O)C/C=C\[C@@H]1C | -4.82% (inactive) | –
CCOc1ccc(S(=O)(=O)Nc2cccc(C(=O)NCC3(N4CCCCC4)CCCCC3)c2)cc1 | – | 15.8 µM (active)
CC(=O)Oc1c2c(c3c(c1CC=C(C)C)O[C@@]14C(=CC5CC1C(C)(C)OC4(C/C=C(\C)C(=O)O)C5=O)C3=O)OC(C)(CCC=C(C)C)C=C2 (stereo not given in full) | -12.4% (inactive) | –
CCCCC(=O)OCC(=O)[C@H]1[C@H](C)C[C@@H]2[C@@H]3C[C@@H](F)C4=CC(=O)C=C[C@]4(C)[C@@]3(F)[C@@H](O)C[C@@]21C | -0.711% (inactive) | –
COc1ccnc(C[S@@](=O)[C@@H]2Nc3ccc(OC(F)F)cc3N2)c1OC | -1.51% (inactive) | –
CO[C@@H]1COC(=O)[C@H](Cc2ccccc2)NC(=O)C/C=C\[C@@H](C)[C@H](OC)COC(=O)[C@@H](C)NC(=O)C/C=C\[C@H]1C | -5.06% (inactive) and -3.17% (inactive) | –
COc1ccc2c(c1)CCc1cnc(-n3ncc(C(=O)NCCN4CCOCC4)c3C)nc1-2 | 5.73% (inactive) | –
O=C(C(=O)N1CCOc2ccc(CN3CCN(Cc4ccccn4)CC3)cc2C1)c1ccccc1 | -4.17% (inactive) | –
COc1cccc(-c2cc(=O)c3cc(NC(=O)c4ccc(C)cc4)ccc3[nH]2)c1 | -1.6% (inactive) | –
Cc1c(S(=O)(=O)O)oc2c1C(=O)C(=O)c1c-2ccc2c1CCCC2(C)C | -3.94% (inactive) | –
COc1cc(=O)n2c(c1C(=O)N(C)Cc1nccs1)CCN(Cc1ccc(Cl)cc1)CC2 | -5.15% (inactive) | –
CNCCCOc1cc2nc(N3CCCN(C)CC3)nc(NC3CCN(C)CC3)c2cc1OC | -4.57% (inactive) | –
